In the library only some 1.2% were active in any assay of this set; here they are far more common.
L929 necroptosis: L929 zVAD cell death inhibition; L929 zVAD necroptosis rescue, ATP luminescence, 24 h; with zVAD 60 µM; viability rescue, % at 10 µM; 220,000 compounds, 0.38% hits;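 active = activation, scaled between plate controls, above about 75%, limit read from the data; inactive = activation under that limit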;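 note: 0% = zVAD with DMSO and 100% = DMSO alone without zVAD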
EBV gp42 block: EBV gp42 inhibition; AID 1085; Fluorescence polarization binding assay, mP read-out; 220,000 compounds, 0.42% hits; inhibition, % (tested at 21.74 µM); in the data active = inhibition above about 50%
Target sequence (Q1HVG2 whole entry, looked up): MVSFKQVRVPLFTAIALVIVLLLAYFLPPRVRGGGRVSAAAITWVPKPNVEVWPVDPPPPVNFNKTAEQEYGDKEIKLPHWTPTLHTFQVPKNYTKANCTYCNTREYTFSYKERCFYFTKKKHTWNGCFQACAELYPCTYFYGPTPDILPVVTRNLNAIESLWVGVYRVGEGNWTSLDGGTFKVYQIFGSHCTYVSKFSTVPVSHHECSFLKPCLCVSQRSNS
TNF necrop inh: inhibitors of TNF-alpha induced necroptosis in Jurkat FADD-/- cells; 220,000 compounds, 0.068% hits; activation (protection from cell death), % at 10 µM; Jurkat FADD-/- TNF necroptosis rescue, ATP luminescence, 24 h; 0 = TNF only, 100 = no-TNF cells;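 active = activation, meaning protection from cell death, of at least 50% relative to plate controls; inactive = activation below 50%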;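 note: necroptosis triggered by 40 ng/mL TNF-alpha added together with compound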
eIF4E 4G PPI: inhibitors of eIF4E and eIF4G interaction in translation initiation; P63073+Q04637; TR-FRET eIF4E-eIF4GI(517-606) binding, 2 h; inhibition, % at 21.7 µM; 220,000 compounds, 0.37% hits; AID 782;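 active = inhibition above about 30%, limit read from the data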;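 note: 0% = full FRET control wells and 100% = background wells lacking eIF4GI fragment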
* marks the source's active call; other numbers are inactive results; [ ] = dose if it differs, or a comment.

SMILES	L929 necroptosis	EBV gp42 block	TNF necrop inh	eIF4E 4G PPI
O=C(CSc1nnnn1-c1ccccc1)N1N=CCC1c1ccccc1 (stereo unspecified)	14	7	97*	4
CC1=NOC(=O)/C1=C\c1ccc(-c2cc(Cl)ccc2Cl)o1	-1	95*	-8	-12
C=CCn1c(SCC(=O)Nc2ccc(-c3nc4ccc(C)cc4s3)cc2)nnc1-c1ccccc1	1	-16	0	33*[fluorescence artefact?]
CCc1ccc(C(=O)CSc2ncn[nH]2)cc1	0	-8	0	32*
Cc1c(N=Nc2c(-c3ccc([N+](=O)[O-])cc3)[nH]n(C(N)=S)c2=O)cccc1[N+](=O)[O-]	0	109*	-7	33*
O=C1N=c2ccccc2=C1c1sc(NS(=O)(=O)c2ccccc2)nc1O	15	8	0	2
O=C(CSc1ccccn1)Nc1ccc2c(c1)C(=O)c1ccccc1C2=O	1	52*	19	15
Cc1cccc(C(=O)NC2CCN(C(=O)Nc3ccccc3C)CC2)c1	5	8	2	0
COC(=O)c1cc(N2CCN(C)CC2)nc2ccccc12	1	82*	-1	0
N#CCCCN1C(=O)C(O)(CC(=O)c2ccc3c(c2)OCCO3)c2ccccc21 (stereo unspecified)	-1	3	-1	-9
O=C(O)c1ccccc1Nc1ccnc(Cl)n1	0	-15	2	74*
COc1ccc(CN(C)C2c3ccccc3-c3ccccc32)cc1	0	-11	1	-1
COc1ccccc1C1=NNC(=NCc2ccccc2)SC1	15	-19	40	-2
CCc1cccc(NC(=S)N(CCOC)C(C)c2ccco2)c1 (stereo unspecified)	0	12	-1	-3
COCCOC(=O)c1c(N)n(CCCN2CCOCC2)c2nc3ccccc3nc12	0	-6	0	92*
CN1CCCc2cc(C=O)ccc21	-1	-6	-1	3
COc1ccc(S(=O)(=O)Nc2nccs2)cc1OC	0	-13	0	-2
S=C(Nc1cccc(Cl)c1Cl)Nn1cnnc1	0	-2	1	1
CCCOc1ccc(/C=N/Nc2ccccn2)cc1OC	60	-3	10	3
Cc1cc(C)c(C#N)c(SCC(=O)N2CCCCC2)n1	0	119*	0	0
COC(=O)c1cn(NC(=O)/C=C/c2cc(OC)ccc2OC)c(=O)c2ccccc12	1	-5	0	3
CC1Oc2ccccc2C=C1/C=N/Nc1ccc(C(=O)O)cc1 (stereo unspecified)	1	-7	0	0
Cc1nc2ccccc2n1CCC(=O)O	2	-3	1	-5
COc1cccc(CC(=O)N[C@@H](CCSC)c2nc3ccccc3[nH]2)c1	2	-12	2	1
CCCCC[C@H](O)/C=C/[C@@H]1[C@@H](C/C=C\CCCC(=O)OC)[C@@H](O)C[C@H]1O	50	1	-8	88*
SMILES	L929 necroptosis	EBV gp42 block	TNF necrop inh	eIF4E 4G PPI
O=C(c1ccccc1)c1ccc2c(c1)OCCCO2	1	68*	2	3
CCOC(=O)c1c(-c2cccc([N+](=O)[O-])c2)csc1NC(=O)CCCOc1ccccc1	0	-2	1	76*
Cc1cc(NC(=O)CSc2ccccc2)no1	0	-22	20	66*
COc1cc(CC(=O)NCCc2ccc(S(N)(=O)=O)cc2)cc(OC)c1OC	-1	-10	-1	81*
CC(Nc1nc(-c2ccc3c(c2)NC(=O)CO3)cs1)c1ccccc1 (stereo unspecified)	61	-12	83*	-2
N=C1CCC(=N)c2c1c(O)c1ccccc1c2O	1	69*	-12	16
CSC1=N/C(=C\c2ccccc2F)C(=O)S1	0	99*	-4	-7
C(=N\NC1=Nc2cccc3cccc1c23)/c1ccccc1	1	148*	1	4
Cc1cc([N+](=O)[O-])nn1Cc1ccccc1F	91*	-14	95*	7
CC(C)NC(=O)NC(=O)CSc1nnc(COc2ccccc2Cl)o1	1	1	-3	-4
Cc1ccc2nc(-c3ccc(N4C(=N)SC5CS(=O)(=O)CC54)cc3)sc2c1 (stereo unspecified)	7	-7	3	-3
N#Cc1c(-n2cccc2)cccc1-n1cccc1	0	-13	-9	-4
COc1ccc(NC2=NCC(=O)N2Cc2cccs2)cc1	0	-9	-1	43*
COc1cc(C(=O)NNC(=O)C2CC=CCC2C(=O)O)cc(OC)c1OC (stereo unspecified)	0	-7	1	30*[fluorescence artefact?]
O=C1CN(C(=O)COc2ccc(F)cc2Br)c2ccccc2N1	1	-13	1	-3
CN(C)c1ccc(/C=C/C(=O)c2cc(Cl)ccc2O)cc1	0	65*	-4	2
COC(=O)c1nc(N)sc1-c1ccc(Cl)c(Cl)c1	1	-13	-1	3
COC(=O)/C(C#N)=C\c1c(OC)[nH]c2ccccc12	1	-14	-1	-2
Cc1cccc(C)c1OCC(O)CNC(C)C (stereo unspecified)	1	-6	2	0
CC(=O)Nc1ccc(OCCCNC(=O)c2c(-c3ccccc3)noc2C)cc1	0	1	-2	35*
O=C(CCN1C(=O)COc2ccccc21)NCc1ccco1	0	53*	1	-1
COc1ccccc1N1C(=O)C2C(C(=O)c3ccccc3)=NN(c3ccc(Br)cc3)C2C1=O (stereo unspecified)	0	55*	0	-4
O=C(NC1CCCCC1)c1ccc(-n2cnnn2)cc1	0	-16	0	0
O=C(CCCC(=O)OCC(Cl)=C(Cl)Cl)Nc1ccccc1	0	3	1	-3
COc1ccc(NC(C)c2ccccc2)cc1 (stereo unspecified)	39	-6	52*	10
O=C1N=c2ccccc2=C1c1sc(Nc2ccc(O)cc2)nc1O	66	63*	0	37*
CC1CCN(S(=O)(=O)c2cccc(C(=O)NNC(=O)c3ccco3)c2)CC1	1	-3	7	-2
O=c1ccc2[n+]([O-])c3ccc(O)cc3oc-2c1	-1	110*	-25	-19
CCN(CC)C(=O)CSc1nnc(COc2ccc(OC)cc2)n1N	2	-8	1	-1
O=C(C1=NN(c2ccccc2)C2C(=O)N(c3cccc(Cl)c3)C(=O)C12)c1ccccc1 (stereo unspecified)	1	74*	0	10

Source: PubChem BioAssay
